SMILES strings stand for the structures. Results filed as inconclusive are left out. The source made the active and inactive calls. Calls follow the shape of the full dose curve.

A short description of the assay: qHTS for inhibitors of Rabies Virus screened against the NCATS CANVASS Library (AID 1347402). The note with it: Rabies virus infection cell assay; series mostly up to 45.9 µM. (In general: Quantitative high-throughput screening tests each substance at several concentrations.)
As for `CN1CC[C@@]23c4ccccc4N[C@@H]1[C@@]21CCN(C)[C@@H]3Nc2ccccc21`, the outcome was inactive.
Under `COC(=O)[C@@]12Oc3cccc(O)c3C(O)=C1C(=O)C[C@H](C)[C@H]2O` stands “inactive”.
On to `C=C[C@]1(C)CC[C@@H]([C@H](C)C(=O)/C=C/C(C)(C)O)O1`, for which the compound was called inactive.
For `CO[C@@H]1[C@H](O)[C@@H](C)O[C@@H](OC[C@H]2/C=C/C=C/C(=O)C(C)C[C@H](C)C(O[C@@H]3O[C@H](C)CC4(OC(=O)O[C@@H]4C)C3O)[C@@H](C)/C=C/C(=O)OC2C)[C@@H]1OC` (some centres not stated), the call was inactive.
The result for `COc1ccc([C@@H]2c3cc4c(cc3C(=O)C(C)C2C)OCO4)cc1OC` (some centres not stated) reads “inactive”.
The result for `COc1cc(/C=C2/C(=O)N(c3ccc(O)cc3C(=O)O)[C@H](c3ccc(O)c(OC)c3)C2C(=O)Nc2ccc(O)cc2C(=O)O)ccc1O` (some centres not stated) reads “inactive”.
Regarding `C[C@H](CCC(O)C(C)(O)CO)[C@@]1(O)CC[C@@]2(C)C3=C(CC[C@@]21C)[C@@]1(C)CCC(OC(=O)CCC(=O)O)C(C)(C)[C@@H]1CC3` (some centres not stated), the result was inactive.

The values above are taken from PubChem BioAssay (NCATS).
